# In PubChem BioAssay (Tox21):
# “And” between values parts separate entries of the source, which are not always exact repeats. Equal entries are not always repeated. Inconclusive results are not listed. Entries that show only a call come without a potency. Where a structure was tested more than once in an assay, its records may differ in their call. The source made the active and inactive calls. Calls follow the shape of the dose curve; as a rule, active = well fitted inhibition curve with a large enough effect in the signal ratio in the repeat runs (not every such curve was filed as active); inconclusive = weak or mixed curves; inactive = flat fitted curve, though single readings scatter; the % refers to the signal ratio.
# Target: Progesterone receptor (Homo sapiens) (UniProt P06401)
# Experiment: qHTS assay to identify small molecule antagonists of the progesterone receptor (PR) signaling pathway (AID 1346795)
# Details: PR-UAS-bla HEK293T, beta-lactamase FRET ratio, 16 h; series mostly up to 92.4 µM
# Summary of the method: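 HEK293T PR-UAS-bla reporter cells in charcoal-stripped serum (2%) received compound after a 6 hr settling period, followed by R5020 agonist at 1 nM final; 16 hr incubation preceded the FRET substrate step and fluorescence measurement.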
# Potency is read from the fitted curve at half-maximal effect.
# Sequence of Progesterone receptor (Homo sapiens) (P06401 whole entry, looked up): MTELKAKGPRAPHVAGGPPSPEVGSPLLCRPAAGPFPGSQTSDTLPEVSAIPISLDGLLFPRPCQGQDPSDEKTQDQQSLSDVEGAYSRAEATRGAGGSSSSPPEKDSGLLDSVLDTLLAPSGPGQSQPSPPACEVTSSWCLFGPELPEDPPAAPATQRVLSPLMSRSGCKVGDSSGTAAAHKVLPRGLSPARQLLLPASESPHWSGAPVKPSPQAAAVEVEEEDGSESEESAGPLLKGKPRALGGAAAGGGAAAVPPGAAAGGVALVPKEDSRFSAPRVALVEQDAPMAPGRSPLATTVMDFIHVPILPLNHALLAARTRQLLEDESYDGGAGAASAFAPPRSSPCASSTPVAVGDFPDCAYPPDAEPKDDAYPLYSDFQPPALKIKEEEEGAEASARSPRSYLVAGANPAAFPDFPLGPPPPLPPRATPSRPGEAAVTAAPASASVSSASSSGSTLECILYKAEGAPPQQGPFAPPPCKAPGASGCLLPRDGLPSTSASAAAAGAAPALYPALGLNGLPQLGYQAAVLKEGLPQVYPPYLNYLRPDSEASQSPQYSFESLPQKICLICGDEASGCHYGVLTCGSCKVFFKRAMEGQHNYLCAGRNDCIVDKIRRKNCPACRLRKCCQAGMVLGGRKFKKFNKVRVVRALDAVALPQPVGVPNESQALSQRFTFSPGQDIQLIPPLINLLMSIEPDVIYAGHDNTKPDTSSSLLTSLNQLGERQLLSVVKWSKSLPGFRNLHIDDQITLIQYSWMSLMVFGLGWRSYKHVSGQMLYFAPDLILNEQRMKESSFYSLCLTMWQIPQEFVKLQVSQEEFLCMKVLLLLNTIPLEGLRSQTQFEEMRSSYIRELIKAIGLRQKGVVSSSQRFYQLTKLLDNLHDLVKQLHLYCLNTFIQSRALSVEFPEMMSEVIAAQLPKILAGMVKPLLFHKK
row,SMILES,Potency
1,O=C1C2CC=CCC2C(=O)N1SC(Cl)(Cl)Cl (stereo unspecified),inactive and 42.6 µM (active)
2,O=C(Cl)C(Cl)Cl,inactive
3,C/C=C/CC#N,inactive
4,S=C=S,inactive
5,O=C1CC(=O)NC(=O)N1,inactive
6,CCN(CCO)CCO,inactive
7,ClC1=C(Cl)C2(Cl)C(CBr)CC1(Cl)C2(Cl)Cl (stereo unspecified),inactive
8,CCOC(=O)c1ncn2c1CN(C)C(=O)c1c(I)cccc1-2,inactive
9,COc1ccccc1OC,inactive
10,c1cncc([C@@H]2CCCCN2)c1,inactive
11,CC(Cc1ccccc1)NCCn1cnc2c1c(=O)n(C)c(=O)n2C (stereo unspecified),inactive
12,CC(C)(O)C(Cl)(Cl)Cl,inactive
13,O=C(Cl)CCl,inactive
14,N#CN,inactive
15,CCN(CCO)CCn1c(Cc2ccccc2)nc2c1c(=O)n(C)c(=O)n2C,inactive
16,CC[C@H](N)c1ccccc1,inactive

row,SMILES,Potency
1,C=CC1(C)OC(=O)N(c2cc(Cl)cc(Cl)c2)C1=O (stereo unspecified),21.6 µM (active)
2,CN=CNc1ccc(C)cc1C,inactive
3,O=C(Cl)C(Cl)(Cl)Cl,inactive
4,CCOC(=O)C(Cl)Cc1cc(-n2nc(C)n(C(F)F)c2=O)c(F)cc1Cl (stereo unspecified),inactive
5,Cc1cc(OC(=O)N(C)C)nn1C(=O)N(C)C,inactive
6,O=C(O)c1c(Cl)ccc2cc(Cl)cnc12,inactive
7,COP(=O)(OC)O/C(C)=C/C(=O)N(C)C,inactive
8,CS(=O)(=O)Cl,inactive
9,CCC(C(N)=O)N1CCCC1=O (stereo unspecified),inactive
10,CN(CCO)CCO,inactive
11,NCCOS(=O)(=O)O,inactive
12,C=CCCC#N,inactive
13,O=C(NC(O)C(Cl)(Cl)Cl)NC(O)C(Cl)(Cl)Cl (stereo unspecified),inactive
14,COc1cccc(C=O)c1,inactive
15,CCC(C)C(C)(COC(N)=O)COC(N)=O (stereo unspecified),inactive
